# According to PubChem BioAssay (NCI):
# This is part of a sample that, as a whole, favours compounds with a hit. Of some 83,000 tested, about 20% had one in any assay.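 For each line, cells grew in 96-well plates with the test compound present at a single concentration for 48 hours.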 Values without a mark were called inactive. Active and inactive are the calls of the source. How the source made its calls: active means growth percent below 10; inactive means the rest.
# Legend:
# Test in all cases: NCI-60 one-dose screen, 48 h (100 = growth as untreated, 0 = no growth, -100 = all killed)
# Conditions in all cases: 10 µM unless noted
# NCI-H23 lung = tested on: NCI-H23 lung
# NCI-H226 lung = tested on: NCI-H226 lung
# NCI-H322M lung = tested on: NCI-H322M lung
# HOP-62 NSCLC = tested on: HOP-62 NSCLC
# NCI-H460 lung = tested on: NCI-H460 lung
# HOP-92 NSCLC = tested on: HOP-92 NSCLC
# NCI-H522 lung = tested on: NCI-H522 lung
# A549/ATCC NSCLC = tested on: A549/ATCC NSCLC
# 786-0 renal = tested on: 786-0 renal
# COLO 205 colon = tested on: COLO 205 colon
SMILES,growth (NCI-H23 lung),growth (NCI-H226 lung),growth (NCI-H322M lung),growth (HOP-62 NSCLC),growth (NCI-H460 lung),growth (HOP-92 NSCLC),growth (NCI-H522 lung),growth (A549/ATCC NSCLC),growth (786-0 renal),growth (COLO 205 colon)
O=C1/C(=C/C=C/c2ccco2)SC(=S)N1Cc1ccccc1,89.6%,95.2%,91.8%,105%,95.2%,87.1%,98.4%,93.7%,101%,121%
N#CC1=C2NCCCNc3oc(nc3C#N)Cc3ccccc3CC(=N1)O2,90.7%,92.3%,94.5%,97.8%,96.8%,94.9%,97.1%,98.3%,95%,88.1%
COc1cc(OC)cc(-c2cc(-c3c[nH]c4ccccc34)nc(-c3c[nH]c4ccccc34)c2C#N)c1,104%,87.3%,105%,96.3%,103%,95%,92.1%,98.5%,105%,110%
CCCCCCCCCCCC(=O)NC(C)(C)C(=O)N1CCCC1C(=O)NC(C)(C)C(=O)NC(C)(C)C(=O)N1CCCC1C(=O)NC(C)(C)C(=O)NC(C)(C)C(=O)N1CCCC1C(=O)NC(C)C(=O)NCCC(=O)NC(C)C(=O)NC(C)(C)C(=O)NC(C)(C)C(=O)NC(C)(C)C(=O)NCCC(=O)NC(C)(C)C(=O)NC(C)(C)C(=O)NC(C)(C)C(=O)NC(C)C(=O)NCCC(=O)O (centres undefined),-92.9% (active),-61.8% (active),-99.6% (active),-93.3% (active),-79.7% (active),-96% (active),-89.8% (active),-77.9% (active),-96.3% (active),-89.2% (active)
N#Cc1c(-c2ccc(F)cc2)cc(-c2c[nH]c3ccccc23)nc1-c1c[nH]c2ccccc12,100%,94%,106%,101%,104%,93.4%,97%,101%,99.5%,113%
CNC(=O)c1cc(-c2ccc(NC(=S)Nc3cccc(C(F)(F)F)c3)cc2)nc2cccnc12,92.4%,95.8%,96.1%,102%,99.4%,85%,89.7%,96.9%,96.7%,104%
COc1ccc(/C=N/N=C(/c2ccccc2)c2ccc3nc(-c4ccc(Cl)cc4)[nH]c3c2)cc1,91.1%,77%,84.3%,99.3%,90%,106%,72.9%,75.1%,76.9%,72%
O=C(Nc1ccc(Cl)c(C(F)(F)F)c1)Nc1ccc2c(ccn2C(=O)c2cccc(F)c2)c1,10.3%,36.5%,73.1%,54.5%,13.2%,5.69% (active),5.03% (active),30.6%,42.4%,25.3%
N#C/C(=C\c1cccc2c1OCO2)C(=O)Nc1sc2c(c1C#N)CCCC2,102%,95.8%,89.1%,96.8%,110%,101%,94.2%,104%,99.6%,119%
O=C(O)c1ccc(-n2c(=O)n(-c3cccc(C(F)(F)F)c3)c(=O)c3cc(-c4ccc(F)cc4F)ccc32)cc1,-4.43% (active),10.4%,8.23% (active),6.54% (active),5.81% (active),-28.5% (active),-7.88% (active),10%,22.3%,65.1%
C#CCOc1ccccc1/C=N/Nc1nc(-c2ccc(Cl)cc2)cs1,83.3%,82.8%,90.6%,96%,97.7%,88.2%,87.8%,101%,102%,109%
Cc1ccc(-c2nc(SCC(=O)c3ccccc3)nc(Nc3ccc(S(N)(=O)=O)cc3)c2C#N)cc1,34.5%,71.4%,99.5%,26.2%,65.2%,37.6%,87.1%,87.4%,46.3%,101%
CC(=O)Nc1ccccc1-c1nc2ccccc2s1,91.8%,98.9%,101%,101%,101%,96.6%,95.7%,106%,104%,113%
O=C1[C@H]2Cc3c([nH]c4ccccc34)[C@H](c3ccc(Br)cc3)N2C(=O)CN1C1CCN(CC2CCCCC2)CC1,83.5%,92.5%,92.8%,82.2%,54.1%,77.2%,83.6%,79.4%,83.4%,81.3%
CCOC(=O)c1c(NC(=O)c2ccc(C(F)(F)F)cc2)sc2c3c(ccc12)OCN(C)C3,85.6%,97%,73.4%,-53.2% (active),-17.8% (active),14.5%,-60.3% (active),-37.9% (active),30.8%,-22% (active)
CCN1CCN(c2ccc(NC(=O)Nc3ccc4c(ccn4-c4ccnc(C(=O)NC)c4)c3)cc2C(F)(F)F)CC1,81.8%,92.8%,85.5%,79.1%,75.6%,84.7%,105%,91.3%,10.3%,97.9%
COc1cc(C(C)=C(c2ccc(OCCN(C)C)cc2)c2ccc(OCCN(C)C)cc2)ccc1F,96.5%,92.9%,96.6%,97.2%,106%,73.4%,99.7%,113%,94.3%,104%
CCOC(=O)c1cccnc1Nc1ccc(NC(=O)Nc2ccc(Cl)c(C(F)(F)F)c2)cc1,10.1%,52.4%,68.9%,54.1%,17.2%,-8.46% (active),21%,42.8%,68%,31.7%
CN1CCN(Cc2ccc(NC(=O)c3cncc(C#Cc4cnc5ccc(OCC6COC6)nn45)c3)cc2C(F)(F)F)CC1,-58% (active),-65.2% (active),-36.5% (active),-72.3% (active),-81% (active),-33.4% (active),-70.7% (active),-68.7% (active),-85.6% (active),-76.3% (active)
COC(=O)CNC(=O)c1cccc(-c2cc(=O)c3c(OC)c(OC)c(OC)cc3o2)c1,98.1%,95.8%,85.4%,119%,98.7%,67.6%,–,101%,104%,114%
